Measured values taken from PMC4336329 (PLoS ONE, 2015).
Hit rate of the full screen: of about 310,000 compounds, about 14,000 (4.5%) showed an effect of 50% or more. Effects have a minus sign here. This excerpt belongs to a sample that is enriched for strong results.

target: human ether-à-go-go-related gene (hERG) potassium channel (human, UniProt Q12809); assay: primary screen, population patch clamp on CHO cells stably expressing hERG; higher = less effect of the substance
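Also: peak tail current of the secondary pulse compared with the same well before compound.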

Chain of human ether-à-go-go-related gene (hERG) potassium channel (Q12809 whole entry, looked up): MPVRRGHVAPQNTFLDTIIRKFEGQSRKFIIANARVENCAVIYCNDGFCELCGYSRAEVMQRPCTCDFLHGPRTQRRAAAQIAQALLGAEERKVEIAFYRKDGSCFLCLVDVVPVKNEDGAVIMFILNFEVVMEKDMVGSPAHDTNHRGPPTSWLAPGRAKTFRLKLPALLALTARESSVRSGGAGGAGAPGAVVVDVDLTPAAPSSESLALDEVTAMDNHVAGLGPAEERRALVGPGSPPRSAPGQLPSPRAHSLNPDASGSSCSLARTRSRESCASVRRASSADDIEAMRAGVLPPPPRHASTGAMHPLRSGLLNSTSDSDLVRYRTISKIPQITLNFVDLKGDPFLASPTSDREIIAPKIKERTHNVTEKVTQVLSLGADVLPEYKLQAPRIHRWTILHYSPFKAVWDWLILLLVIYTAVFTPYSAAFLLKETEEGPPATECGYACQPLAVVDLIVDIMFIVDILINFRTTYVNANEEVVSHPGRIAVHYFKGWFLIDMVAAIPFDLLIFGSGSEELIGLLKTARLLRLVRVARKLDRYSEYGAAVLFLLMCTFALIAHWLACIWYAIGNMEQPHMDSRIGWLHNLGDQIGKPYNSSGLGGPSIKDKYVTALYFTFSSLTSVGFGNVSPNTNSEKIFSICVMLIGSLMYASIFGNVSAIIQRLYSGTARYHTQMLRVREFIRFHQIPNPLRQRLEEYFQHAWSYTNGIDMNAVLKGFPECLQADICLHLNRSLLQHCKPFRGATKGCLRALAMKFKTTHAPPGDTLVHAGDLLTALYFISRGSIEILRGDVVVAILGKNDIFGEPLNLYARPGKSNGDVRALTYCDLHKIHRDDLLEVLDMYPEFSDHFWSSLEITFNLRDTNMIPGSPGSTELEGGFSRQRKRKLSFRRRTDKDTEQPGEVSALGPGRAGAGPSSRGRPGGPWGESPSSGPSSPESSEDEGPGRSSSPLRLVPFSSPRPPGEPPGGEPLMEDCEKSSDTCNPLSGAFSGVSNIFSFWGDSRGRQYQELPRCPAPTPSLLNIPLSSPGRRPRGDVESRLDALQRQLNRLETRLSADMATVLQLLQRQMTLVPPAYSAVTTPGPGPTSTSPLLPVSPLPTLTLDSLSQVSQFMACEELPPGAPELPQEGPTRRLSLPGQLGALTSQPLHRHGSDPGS

Compound | hERG current change (%, negative = inhibition) at 10uM
Cc1ccc(NC(=O)c2ccc(NC(=O)C3CCCCC3C(=O)O)cc2)cc1 (centres unmarked) | 14.4%
COc1ccc(CCNC(=O)C(=O)NCc2cccs2)cc1OC | 8.95%
CCOC(=O)C1(Cc2cccc(F)c2)CCN(C2CCOCC2)CC1 | -63.5%
CCCCN(CC)CCCNC(=O)c1cn(-c2ccc(OC)cc2)c(=O)c2ccccc12 | -56.5%
Cc1ccc(S(=O)(=O)N2CCC3(CC2)CC(=O)c2ccccc2O3)cc1 | -25.7%
CN(C)C/C=C/C(O)(c1ccccc1)c1ccccc1 | -61.5%
COc1cccc(CN2CCN(C3CCN(c4ccccc4C)CC3)CC2CCO)c1 (centres unmarked) | -66.2%
C/C(=C\c1ccc(Br)cc1)C(=O)c1c(C)cc(C)[nH]c1=O | 8%
Cc1ccc(NC(=O)Cc2c[nH]c3ccccc23)cc1S(=O)(=O)N1CCCCCC1 | 14.1%
COc1cc(OC)c2c(-c3ccccc3)cc(=O)oc2c1C(CCN1CCCCC1)c1ccc2c(c1)OCO2 (centres unmarked) | -53.2%
CN1CCN(c2ccc(Cl)cc2NC(=O)c2ccc(S(=O)(=O)N(C)C)cc2)CC1 | 1.58%
CC(C)CCNC(=O)c1cc(S(=O)(=O)N2CCc3ccccc32)cn1C | 10.2%
Cc1ccc(CN2CCN(Cc3cccc4c3OCO4)CC2CCO)cc1 (centres unmarked) | -51.2%
Cc1ccc(-c2csc3nc4ccc(C(=O)NCCO)cc4c(=O)n23)cc1 | 12.1%
O=C(CSc1nc2ccc([N+](=O)[O-])cc2s1)NCC1CCCO1 (centres unmarked) | -54.4%
COCCn1nnnc1CN1CCC(C)CC1 | -2.19%
CC12CCC3C(CC=C4CC(O)CCC43C)C1C/C(=C\c1cccc(F)c1)C2=O (centres unmarked) | 7.89%
CCN1CCN(c2cc(C)c3cc(NC(=O)CCC(=O)Nc4ccc(OC)c(OC)c4)ccc3n2)CC1 | 4.85%
O=C(Nc1nc2ccc(S(=O)(=O)N3CCCC3)cc2s1)C1CCCCC1 | 4.81%
Cc1ccnc(NC(=O)c2cccc(S(=O)(=O)NCc3ccccc3)c2)c1 | -34.6%
COc1ccc(CN2C[C@H](Cc3ccccc3)[C@@H](CC(=O)Nc3ccccc3)C2=O)cc1 | -10.5%
CC(c1nnc(Sc2nnnn2-c2ccccc2)n1-c1ccc(F)cc1)N(C)C (centres unmarked) | 3.57%

Compound | hERG current change (%, negative = inhibition) at 10uM
CCN(CC)CCCn1c(=S)[nH]c2ccc(Cl)cc2c1=O | -63.7%
O=C(COc1cccc2cccnc12)Nc1ccccc1N1CCOCC1 | -37.7%
COc1ccccc1C(=O)N(C1=NC(C)CS1)c1ccc(Cl)cc1 (centres unmarked) | 7.94%
Cc1nn(-c2ccccc2)c(C)c1/C=N\NS(=O)(=O)c1ccc(Cl)cc1 | -17.7%
CCCn1c(=O)c2c(nc3n2CCCN3CCc2ccc(OC)c(OC)c2)n(C)c1=O | -23.7%
COc1ccc2cc(C(=O)C3CCCN(C(=O)Cc4c(C)noc4C)C3)ccc2c1 (centres unmarked) | -68.5%
COc1ccccc1NC(=O)c1ccccc1NS(C)(=O)=O | -1.12%
CCOC(=O)N1CCC(N2CCCC(CO)(Cc3cccc(OC)c3)C2)CC1 (centres unmarked) | -51.7%
O=C(Cc1ccc(Cl)cc1)N/N=C/c1ccncc1 | -27.3%
CCN=c1sc2ccccc2n1CC(O)COc1ccccc1 (centres unmarked) | -44%
O=C(N1CCOCC1)N(Cc1ccco1)CC1CCCO1 (centres unmarked) | -48.5%
Cl.O=C(COc1ccccc1F)NC1CCN(Cc2ccccc2)CC1 | -38.5%
Cc1nc2nc(C)c(CCC(=O)N3CCc4ccccc43)c(C)n2n1 | -63.5%
O=C(COc1ccc(S(=O)(=O)N2CCOCC2)cc1)Nc1cccc([N+](=O)[O-])c1 | -39%
CCn1ccnc1CN1CCN(CCC(C)C)C(CCO)C1 (centres unmarked) | 18.9%
O=C(CN1C(=O)NC(c2ccccc2)(c2ccccc2)C1=O)N1CCN(c2ccccc2F)CC1 | -17.4%
Cc1ccc(Cl)cc1NC(=O)CN1CCN(S(=O)(=O)N2CCC(C)CC2)CC1 | -41.3%
CC1CCCN(c2ncnc3c2cnn3-c2ccccc2)C1 (centres unmarked) | -1.2%
O=C(NCCN1C(=O)S/C(=C\c2ccc(F)cc2)C1=O)c1cccc(S(=O)(=O)N2CCOCC2)c1 | -3.04%
O=C1CSC(c2ccc(F)cc2)N1c1nc2ccccc2s1 (centres unmarked) | -20.8%
CCCn1c(=O)c2ccccc2n2c(SCc3c(C(=O)OCC)oc4ccccc34)nnc12 | -43.5%
O=C(N/N=C/c1cccc([N+](=O)[O-])c1)C1COc2ccccc2O1 (centres unmarked) | -29.1%

Compound | hERG current change (%, negative = inhibition) at 10uM
Cc1ccc(S(=O)(=O)CCNC(=O)Cc2ccccc2)cc1 | 26.9%
Cc1ccc(OCC(=O)NCCNC(=O)c2ccncc2)cc1C | 15.9%
C=CCOc1ccccc1/C=c1\sc2nc(-c3oc4ccccc4c3C)nn2c1=O | -8.15%
COc1ccc(Cn2nnnc2C(c2ccccn2)N2CCN(c3cc(Cl)ccc3C)CC2)cc1 (centres unmarked) | -9.87%
COc1ccccc1N1CCN(CCCCOc2cccc3ccccc23)CC1.Cl | -32.8%
Cn1ncc(Cl)c(Oc2ccc(C(C)(C)C)cc2)c1=O | -26%
CCCNC(=O)N1c2ccccc2Sc2ccccc21 | 10.5%
CSc1ccc(CNC(=O)C2CCC(=O)N(CCc3cccc(F)c3)C2)cc1 (centres unmarked) | -77.1%
COc1ccc(NC(=O)CCCCCN2C(=O)CCC2=O)cc1Cl | -2.22%
CCCc1[nH]nc2c1C(Cc1ccccc1)C(C#N)=C(N)O2 (centres unmarked) | 0.432%
Cc1occc1C(=O)/C(C#N)=C/c1ccc(O)c(Br)c1 | 6.16%
O=C(CCS(=O)(=O)c1cccc2nonc12)NCCc1ccccc1Cl | -7.38%
Cc1ccc(-n2c(=O)cc(NCc3cccnc3)[nH]c2=O)cc1 | -65.5%
O=c1[nH]c(C2CCN(S(=O)(=O)c3ccccc3)CC2)nc2c1nnn2Cc1c(F)cccc1Cl | -2.84%
O=C(Nc1ccccc1N1CCN(C(=O)c2ccc(Cl)cc2)CC1)c1cc2ccccc2o1 | -2.33%
CN(C)CCCNc1c2c(nc3cc(-c4cccc(F)c4)nn13)CCC2 | -69.1%
O=c1oc2c3c4c(cc2c2c1CCC2)OCCN4CCC3 | -0.13%
O=C(Nn1c(-c2ccc(Br)cc2)nc2ccccc2c1=O)c1ccncc1 | 20.2%
COCc1nc2ccccc2n1Cc1cccc(C)c1 | -12.8%
Cc1cccc(NS(=O)(=O)c2csc(C(N)=O)c2)c1 | 8.92%
Cc1ccc(-n2ncc3c2CC(C)(C)CC3NC(=O)CCc2cnn(C)c2)cc1 (centres unmarked) | -52.6%
CC1(C)Cc2sc3c(=O)[nH]c(=S)[nH]c3c2CO1 | 16.6%

Compound | hERG current change (%, negative = inhibition) at 10uM
COc1cc(/C=N/NC(=O)CN2CCCCC2)ccc1OCc1ccccc1 | -64.1%
Cc1[nH]c(C)c2c(=O)[nH]ncc12 | 16.6%
CC1(C)CC(NC(=S)NCc2ccco2)CC(C)(C)N1 | 18.9%
CN1CCN(C(=O)C2CCC(=O)N(CCc3cccc(F)c3)C2)CC1 (centres unmarked) | 12.3%
CCCCn1c(O)c(C(CC)=NCCCn2ccnc2)c(=O)[nH]c1=O | -43.3%
COc1ccc2ccccc2c1CNc1nnnn1C | 17.9%
O=C(CSc1ncccc1-c1nc2ccccc2[nH]1)Nc1ccc2c(c1)OCCO2 | -30.8%
CN(C)S(=O)(=O)N1CCc2ccccc2C1 | 2.94%
O=c1[nH]c(=O)n(CCc2ccc(F)cc2)c(O)c1C=NCCCN1CCOCC1 | -17.7%
NSc1nc(N)c2nc(-c3ccccc3)c(-c3ccccc3)nc2n1 | 4.96%
O=C(CN1CCOCC1)Nc1cccc(C(F)(F)F)c1 | -3%
Cc1ccc(-c2csc3nc4c5ccccc5c(NCCCN5CCOCC5)nn4c(=O)c23)cc1 | 2.7%
Cc1cc(NC(=O)c2cccc3c2C(=O)N(C2CCCCC2)C3)ccc1Br | 13%
CCCc1nc(N2CCN(S(=O)(=O)c3ccc(Cl)cc3)CC2)c2c(C)c(C)sc2n1 | -17.1%
CNC(=O)c1cccn1-c1ccsc1C(=O)OC | 7.33%
NS(=O)(=O)c1ccc(CCNc2nc(CN3CCCCC3)nc3sc4c(c23)CCC4)cc1 | -72.9%
O=C(CCn1nc(-c2ccc(Cl)cc2)ccc1=O)NCc1ccccn1 | -32%
CCOC(=O)c1ccc(NC(=O)C(=O)NCc2ccco2)cc1 | 15.7%
O=C(NC1CC1)C1CCN(C2CCN(C(=O)c3c(F)cccc3Cl)CC2)CC1 | 13.3%
Cl.OC(COCc1ccc2c(c1)OCO2)CN1CCN(Cc2ccccc2)CC1 (centres unmarked) | -33.1%
